# Measurements reported in PubChem BioAssay (NCATS).
# Records with an inconclusive call do not appear. A number with no mark means an inactive call. Activity calls are given as the source filed them. Calls follow the shape of the dose curve; as a rule, active = well fitted inhibition curve with a large enough effect; inconclusive = small, poorly fitted or top-dose-only effect; inactive = flat fitted curve, though single readings scatter.
# Columns and labels:
# [1] = test system: CRL-7250; assay: Cytotoxic Profiling of Annotated Libraries Using Quantitative High-Throughput Screening (AID 1296008); settings: Five cell lines viability, CellTiter-Glo ATP luminescence, 48-72 h; max response: active compounds read low; as to max response: % is scaled to controls: 0 for no effect and ±100 for the full control effect
# Summary of the method: (§1)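 Cytotoxicity was measured as CellTiter-Glo ATP luminescence, read after 10 min at room temperature. Compound treatment of the cells lasted 48 or 72 hr at 37 degrees Celsius in a qHTS format.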
# [2] = test system: HaCat; assay: as above; settings: Five cell lines viability, CellTiter-Glo ATP luminescence, 48-72 h; max response: active compounds read low
# Summary of the method: as §1
# [3] = test system: KB-3-1; assay: as above; settings: Five cell lines viability, CellTiter-Glo ATP luminescence, 48-72 h; max response: active compounds read low
# Summary of the method: as §1
# [4] = test system: NIH3T3; assay: as above; settings: Five cell lines viability, CellTiter-Glo ATP luminescence, 48-72 h; max response: active compounds read low
# Summary of the method: as §1
# [5] = test system: HACAT; assay: qHTS assay to identify novel small-molecules to repurpose for Merkel cell carcinoma treatment (AID 1296009); settings: MCC and control cell lines, CellTiter-Glo viability, 72 h; at 44.8 µM (top of the series) unless noted
# Summary of the method: (§2)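 After compound transfer in DMSO, plates were kept 72 hr at 37 degree celsius. Luminescent ATP signal from CellTiter-Glo served as viability measure, normalized against DMSO and no-cell controls.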
# [6] = test system: MCC-26; assay: as above; settings: MCC and control cell lines, CellTiter-Glo viability, 72 h
# Summary of the method: as §2
# Also: nearly all actives have a fitted effect of over 60% in size.
# Potency is read from the fitted curve at half-maximal effect.
compound,measurement,setting,value
CC(=O)O[C@@H]1C[C@@]2(C)C(CC[C@]3(C)C2CC=C2C4CC(C)(C)CC[C@]4(C(=O)O)CC[C@]23C)C(C)(C)[C@H]1O (stereo partly drawn),max response,[1],3.23%
same,outcome,[2],inactive
same,max response,[3],-16.7%
same,max response,[4],-4.52%
same,outcome,[5],inactive [at 17.4 µM]
O=C(OC1CN2CCC1CC2)N1CCc2ccccc2C1c1ccccc1 (stereo not drawn),max response,[1],0.185%
same,outcome,[2],inactive
same,max response,[3],-9.02%
same,outcome,[5],inactive
CC(C)(O)c1ccc2c(c1)ncn2-c1cccc(-c2ccccc2C#N)c1,outcome,[1],inactive
same,outcome,[2],inactive
same,max response,[3],-0.453%
same,outcome,[4],inactive
same,outcome,[5],inactive
C=C1CCC2C(C)(C)CCCC2(C)C1CC/C(C)=C\CO (stereo not drawn),max response,[1],3.55%
same,outcome,[2],inactive
same,max response,[3],1.75%
same,outcome,[4],inactive
same,outcome,[5],inactive
CCOc1nc(NC(=O)Cc2cc(OC)ccc2OC)cc(N)c1C#N,max response,[1],-9.74%
same,outcome,[2],inactive
same,max response,[3],7.15%
same,outcome,[5],inactive
CCN(Cc1cc(Nc2nc(C)cn3c(-c4cn[nH]c4)cnc23)sn1)C(C)(C)CO,Potency,[1],0.0731 µM (active)
same,Potency,[2],1.46 µM (active)
same,Potency,[4],0.461 µM (active)
C=C1C(=O)O[C@@H]2/C=C(\C)CC/C=C(/C=O)[C@H](OC)[C@@H](OC(=O)C(C)C)[C@@H]12,max response,[1],2.09%
same,outcome,[2],inactive
same,outcome,[3],inactive
same,outcome,[5],inactive
O=C(NCC1(c2nc(-c3ccccc3)cs2)CCOCC1)c1cccc(-c2noc(C(F)(F)F)n2)c1,max response,[1],-0.2%
same,outcome,[2],inactive
same,max response,[3],-10.2%
same,outcome,[5],inactive
CN(C)c1cccc(Oc2cnc(Nc3cccc(O)c3)nc2)c1,max response,[1],4.02%
same,outcome,[2],inactive
same,outcome,[3],inactive
same,outcome,[5],inactive
C=C(C)C1=C[C@@]2(C)C(=CC1=O)CC[C@@H](O)[C@@H]2C,max response,[1],3.24%
same,outcome,[2],inactive
same,outcome,[3],inactive
same,outcome,[5],inactive
C=C1C(=O)OC2/C=C(\C)CC/C=C(\C=O)C(OC)C(OC(=O)C(C)CC)C12 (stereo not drawn),max response,[1],-23.9%
same,outcome,[2],inactive
same,max response,[3],-2.57%
same,outcome,[5],inactive
C=C1C(=O)OC2CC(C)C(CCC(C)=O)=CCC12 (stereo not drawn),max response,[1],-28.7%
same,outcome,[2],inactive
same,max response,[3],-13.7%
same,outcome,[5],inactive
Cc1cc(C(C)Nc2ccccc2C(=O)O)c2nc(N3CCOCC3)cc(=O)n2c1 (stereo not drawn),max response,[1],-22.4%
same,Potency,[2],7.31 µM (active)
same,Potency,[4],23.1 µM (active)
Cc1csc(N(C(=O)CSc2ccc(-c3ccccc3)nn2)C2CC2)n1,max response,[1],-10.7%
same,outcome,[2],inactive
same,max response,[3],-2.9%
same,outcome,[5],inactive
CN[C@H]1CC[C@@H](c2ccc(Cl)c(Cl)c2)c2ccccc21,Potency,[1],3.76 µM (active)
same,Potency,[2],15 µM (active)
same,max response,[3],-11.2%
same,Potency,[4],11.9 µM (active)
same,Potency,[6],26.6 µM (active)
Cc1cc(CS(=O)(=O)c2ccccc2)cc(OCc2ccc(CN3CCCC3CO)cc2)c1 (stereo not drawn),max response,[1],4.21%
same,outcome,[2],inactive
same,max response,[3],-16.6%
same,outcome,[5],inactive
CCOc1cccc(NC(=O)c2ccc(N3CCCC3)c(C(F)(F)F)c2)c1,max response,[1],-10.4%
same,outcome,[2],inactive
same,max response,[3],-0.259%
same,outcome,[5],inactive
CC(C)S(=O)(=O)c1ccc2nccc(Nc3ccc4scnc4c3)c2c1,max response,[1],-19%
same,outcome,[2],inactive
same,outcome,[3],inactive
same,outcome,[5],inactive
CCC/C=C/C=C/C1CC(O)C2(O)C(=O)OCC12 (stereo not drawn),outcome,[1],inactive
same,outcome,[2],inactive
same,max response,[3],7.96%
same,max response,[4],4.66%
same,outcome,[5],inactive
Cc1[nH]c(/C=C2\C(=O)Nc3cc(-c4ccccc4)ccc32)c(C)c1CCC(=O)O,max response,[1],-17.7%
same,outcome,[2],inactive
same,max response,[3],-8.26%
same,outcome,[5],inactive
CN1CCN(C2=Nc3ccccc3Nc3ccc(OS(=O)(=O)C(F)(F)F)cc32)CC1,outcome,[1],inactive
same,outcome,[2],inactive
same,max response,[3],-4.68%
same,outcome,[4],inactive
same,outcome,[5],inactive
N[C@@H]1c2cccnc2[C@H](OC(=O)N2CCC(n3c(=O)[nH]c4ncccc43)CC2)CC[C@H]1c1cccc(F)c1F,max response,[1],-0.901%
same,outcome,[2],inactive
same,max response,[3],4.19%
same,outcome,[4],inactive
same,outcome,[5],inactive
O=C(NC[C@H]1CN(c2ccc(N3CCOCC3=O)cc2)C(=O)O1)c1ccc(Cl)s1,max response,[1],0.206%
same,outcome,[2],inactive
same,max response,[3],-11.5%
same,max response,[4],-0.938%
same,outcome,[5],inactive
C=C1C(=O)OC2/C=C(\CO)CC/C=C(\C=O)C(O)C(OC(=O)C(C)CC)C12 (stereo not drawn),max response,[1],0.0349%
same,outcome,[2],inactive
same,outcome,[3],inactive
same,outcome,[5],inactive
COc1ccc(C(=O)O[C@H]2C=COC=C3C=C4C(=O)N(C)C(=S)C(=O)N4[C@@H]32)cc1Oc1cc(C=O)ccc1O,max response,[1],-5.08%
same,outcome,[2],inactive
same,outcome,[3],inactive
same,outcome,[5],inactive [at 17.4 µM]
NCC(CNc1nc(Nc2cccc(NC(=O)N3CCCC3)c2)ncc1I)C(=O)c1cccs1 (stereo not drawn),max response,[1],-26%
same,outcome,[2],inactive
same,Potency,[3],11.6 µM (active)
same,outcome,[5],inactive
CN(C)N(C)C(=O)[C@@]1(Cc2ccccc2)CCCN(C(=O)[C@@H](Cc2c[nH]c3ccccc23)NC(=O)C(C)(C)N)C1,max response,[1],-26.9%
same,outcome,[2],inactive
same,max response,[3],4.19%
same,max response,[4],-7.17%
same,outcome,[5],inactive
Cc1c(NC(=O)c2cc3c(s2)CCCC3)cccc1-c1cn(C)c(=O)c(Nc2ccc(C3C(=O)N(C)CCN3C)cc2)n1 (stereo not drawn),max response,[1],-5.13%
same,outcome,[2],inactive
same,outcome,[3],inactive
same,outcome,[5],inactive
CCNC1(C(N)=O)CCN(c2ncnc3c2nc(-c2ccccc2Cl)n3-c2ccc(Cl)cc2)CC1,outcome,[1],inactive
same,outcome,[2],inactive
same,max response,[3],6.15%
same,max response,[4],-1.7%
same,outcome,[5],inactive
NC(=O)CCCSc1nc(N)nc(-c2c(Cl)cc3c4c(cccc24)COC3)n1,Potency,[1],1.46 µM (active)
same,Potency,[2],0.291 µM (active)
same,Potency,[4],0.731 µM (active)
Cc1nc2c(C(F)(F)F)cccc2nc1-c1ccc(-c2cccc(S(C)(=O)=O)c2)cc1,max response,[1],-1.09%
same,max response,[2],-0.882%
same,max response,[4],-12.4%
COc1cc(CN(CCN)C(=O)c2cccs2)ccc1OCc1ccccc1,max response,[1],4.59%
same,max response,[2],-3.01%
same,max response,[4],-11.2%
C/C(=C/C=C\C=C\Cc1cnco1)[C@@H](O)C(C)(C)C(N)=O,max response,[1],0.0485%
same,max response,[2],-5.26%
same,max response,[4],-15.3%
CC(=O)OC1C(OC(=O)c2ccccc2)C2C(=C(C)CCC2(C)C)C23CCC(C)(C2)C(=O)CC13 (stereo not drawn),max response,[1],-34.2%
same,max response,[2],-3.85%
same,max response,[4],-18.4%
CCC(C)CNCC(=O)N1CCc2sccc2C1COc1cccc(C)c1 (stereo not drawn),max response,[1],-0.461%
same,max response,[2],1.97%
same,max response,[4],-25.4%
COc1cccc(-c2cc(F)ccc2C2Cc3nc(N)nc(C)c3C(=O)N2)n1 (stereo not drawn),Potency,[1],0.146 µM (active)
same,Potency,[2],0.0461 µM (active)
same,Potency,[4],0.058 µM (active)
CCC(C)CNCC(=O)N1CCC2SC=CC2C1COc1cccc(C)c1 (stereo not drawn),max response,[1],-4.73%
same,max response,[2],3.39%
same,max response,[4],-20.9%
CC(=O)NC(C)c1cnc(-c2cnc(Oc3ccc(OC(C)C)cc3)s2)s1 (stereo not drawn),max response,[1],-17.1%
same,max response,[2],2.34%
same,max response,[4],0.946%
COc1ccc(S(=O)(=O)Nc2c(C)cc(C)cc2C)cc1,outcome,[1],inactive
same,max response,[2],-0.296%
same,max response,[4],0.769%
C/C=C/[C@@H]1C=C[C@@H]2C[C@H](C)CC[C@H]2[C@]1(C)/C(O)=C1/C(=O)[C@@H](CO)N(C)C1=O,outcome,[1],inactive
same,max response,[2],3.96%
same,outcome,[4],inactive
CCOc1cc(C(C)(C)C)ccc1C1=NC(C)(c2ccc(Cl)cc2)C(C)(c2ccc(Cl)cc2)N1C(=O)N1CCN(CCCS(C)(=O)=O)CC1 (stereo not drawn),Potency,[1],5.17 µM (active)
same,Potency,[2],20.6 µM (active)
same,Potency,[4],9.2 µM (active)
CC1(C)OC[C@H](NC(=O)Nc2ccc(Br)cc2Br)[C@H](c2ccccc2)O1,outcome,[1],inactive
same,max response,[2],-5.94%
same,max response,[4],0.948%
